Bioassay records as filed in PubChem.
Hits are enriched below; roughly 4.6% of the tested compounds scored in any of these assays.
USP2a inh: blocks human ubiquitin-specific protease USP2a. USP2a enzymatic assay, qHTS inhibition. Potency, µM (top dose mostly 38.3 µM), hits mostly inhibitors. 60,000 compounds, 0.1% hits. AID 927; further: nearly all actives have a fitted effect of over 60% in size
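Coupled readout: USP2-cleaved Ub-PLA2 (20nM final) turns over NBD C6-HPC (20uM final), Ex 460nm/Em 535nm after 2.5 h, time-zero read flagging artifacts. Enzyme (20nM final, pH 8.0 Tris) given 30 min RT with compound first; NEM defines full inhibition.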
Tau fil binding: binds recombinant human tau filaments. 71,000 compounds, 2% hits. Potency, µM (highest dose often 57.1 µM). recombinant tau filaments, thioflavin S fluorescence, 15 h; filaments grown with octadecylsulfate alongside compound. P10636;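 further: actives lower thioflavin S fluorescence by blocking filaments or displacing dye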
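ThS-based fibril read: tau 1 uM final, inducer ODS 30 uM final, 37 C for 15 h, ex 450/em 510 nm.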
Hsp90 Hop PPI: changes Hsp90-Hop TPR2A binding signal, up or down. AlphaScreen TPR2A-His6 binding biotin-Hsp90 C-terminal peptide. Potency, µM (titrated, usually from 57 µM). 71,000 compounds, 0.44% hits. AID 595; active means well fitted curve in either direction with a large enough effect; inconclusive means small, poorly fitted or top-dose-only effect, or another doubt
Bst PK mod: alters activity of Bacillus stearothermophilus pyruvate kinase | Potency, µM | purified pyruvate kinase, luminescence ATP production; ribose 5-phosphate activator present at AC10 | 51,000 compounds, 1.2% hits | AID 361; in the data active means potency below about 11 µM; inconclusive means mostly about 12 µM to 25 µM;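 the screen sought inhibitors and activators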
GBA mod: human lysosomal glucosylceramidase modulation. Potency, µM. purified enzyme, resorufin glucoside fluorescence (screen aimed at inhibitors), 20 min. AID 360. 48,000 compounds, 1.1% hits; in the data active means potency below about 15 µM; inconclusive means mostly about 16 µM to 33 µM;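 further: the screen sought inhibitors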
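Normal human glucocerebrosidase (0.2 nM final) was assayed with resorufin β-D-glucopyranoside (30 uM final) in 50mM citric acid/KH2PO4, 10mM sodium taurocholate, 0.01% tween-20, pH 5.9. Compounds were titrated; fluorescence (Ex 548, Em 600) read after 20 min at RT.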
15-hLO inh: 15-hLO (ALOX15) enzyme inhibition; AID 887; Potency, µM (series often up to 57.1 µM), most hits filed as inhibitors; P16050; 74,000 compounds, 1.4% hits; purified 15hLO-1, xylenol orange hydroperoxide absorbance; further: nearly all actives have a fitted effect of over 55% in size
Target sequence (P16050 whole entry, looked up): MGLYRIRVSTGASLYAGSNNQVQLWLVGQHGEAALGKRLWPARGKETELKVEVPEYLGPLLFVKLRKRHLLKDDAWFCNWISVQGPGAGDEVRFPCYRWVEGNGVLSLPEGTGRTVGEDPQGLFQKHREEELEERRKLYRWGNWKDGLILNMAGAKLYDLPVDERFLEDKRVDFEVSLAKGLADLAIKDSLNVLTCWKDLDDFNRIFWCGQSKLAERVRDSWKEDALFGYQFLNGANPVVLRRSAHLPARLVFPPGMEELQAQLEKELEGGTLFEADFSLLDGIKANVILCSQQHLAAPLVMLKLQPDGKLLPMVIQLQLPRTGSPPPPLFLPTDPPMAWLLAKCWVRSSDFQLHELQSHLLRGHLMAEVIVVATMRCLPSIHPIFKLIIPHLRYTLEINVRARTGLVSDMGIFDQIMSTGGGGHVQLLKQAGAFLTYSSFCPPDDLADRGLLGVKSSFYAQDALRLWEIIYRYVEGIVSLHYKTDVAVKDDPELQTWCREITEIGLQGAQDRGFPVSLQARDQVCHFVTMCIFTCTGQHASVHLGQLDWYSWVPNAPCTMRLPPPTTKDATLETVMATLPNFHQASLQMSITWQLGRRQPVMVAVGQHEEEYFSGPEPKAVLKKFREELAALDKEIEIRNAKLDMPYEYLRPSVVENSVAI
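Purified human 15hLO-1 (40 nM final) in 25 mM Hepes pH 7.5, 0.01% Triton X-100 was preincubated with compound 15 min at room temperature, then reacted 6 min with 50 uM arachidonic acid; hydroperoxide detected by Fe-XO, 573/405 nm absorbance ratio.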
Hits are given with their value; - = inactive; ? = inconclusive; . = no result shown; [ ] = remark or other dose. Unless noted, the call rests on the fitted dose curve; in most records, active means well fitted curve in the direction sought with a large enough effect; inconclusive means small, poorly fitted or top-dose-only effect, or another doubt; inactive means no such curve, though single readings can be large; an effect the other way counts as inactive or inconclusive.

SMILES	USP2a inh	Tau fil binding	Hsp90 Hop PPI	Bst PK mod	GBA mod	15-hLO inh
CCOC(=O)c1[nH]c2ccc(OC)cc2c1NC(=O)CCN1CCC(C)CC1	.	.	.	-	.	.
O=C(/C=C/Nc1cccc(O)c1)c1ccccc1	-	-	?	.	.	12.6µM
O=c1c(-c2cccs2)nc2cnc(Oc3ccccc3)nc2n1C1CC1	-	-	20µM	.	.	-
O=C(CCN1C(=O)c2ccccc2C1=O)Nc1ccc(-c2cn3ccsc3n2)cc1	-	-	-	-	-	-
COCC(=O)Nc1ccc(-c2cn3cccnc3n2)cc1	-	-	-	.	-	-
O=S(=O)(/C=C/c1ccccc1)Nc1ccc(N2CCOCC2)cc1	-	25.1µM	-	.	.	?
CCOC(=O)C1CCN(Cc2ccc(O)c3ncccc23)CC1	-	-	5µM	-	-	-
COc1ccccc1N1CCN(C[C@@H](O)COc2cccc3ccccc23)CC1	-	?	-	.	.	?
O=c1cc(-c2ccccc2O)oc2c(O)c(O)ccc12	.	39.8µM	-	.	.	?
COc1cccc(Cn2c(=O)c(-c3ccc(F)cc3)nc3cncnc32)c1	-	?	-	.	.	?
COc1ccc2c(c1)-c1nc(NC(=O)c3ccco3)sc1CC2	-	-	-	.	-	-
CCNc1nc(Oc2ccc(=O)[nH]n2)nc(SC)n1	-	-	-	-	-	-
COc1ccc(N2CSC3=C(C#N)C(c4cc(OC)ccc4OC)CC(=O)N3C2)c(OC)c1 (stereo unspecified)	.	25µM	?	.	.	?
COC(=O)c1ccccc1NC(=O)C1COc2ccccc2O1 (stereo unspecified)	.	.	.	-	.	.
O=C(CSc1n[nH]c(-c2ccccc2)n1)c1ccc(O)c(O)c1	.	-	-	-	.	5.01µM
O=c1[nH]c2cc3c(cc2cc1CN(Cc1nnnn1CC1CCCO1)C1CCCCC1)OCO3 (stereo unspecified)	-	-	-	-	-	-
Cc1ccc(S(=O)(=O)C(C#N)c2nc3ccccc3nc2N2CCCC2)cc1 (stereo unspecified)	-	-	-	-	.	?
COc1ccc(N2CSC3=C(C#N)C(c4cccs4)CC(=O)N3C2)cc1 (stereo unspecified)	-	?	-	-	?	?
Cn1cccc1C(=O)OCC(=O)c1cc2ccccc2o1	-	15.8µM	-	-	-	-
O=C1c2ccccc2C(=O)c2c(Nc3cc4c5c(ccc6c7ccc8c9c(cc(Nc%10cccc%11c%10C(=O)c%10ccccc%10C%11=O)c(c3c56)c97)-c3ccccc3C8=O)C(=O)c3ccccc3-4)cccc21	.	3.2µM	?	.	.	-[11.4 µM]
N#Cc1cccc(-c2nc3cnc(Oc4cccc(Cl)c4)nc3n(C3CC3)c2=O)c1	-	10µM	-	.	.	-
COCCn1c(=O)c(-c2ccccc2)nc2cnc(N(C)C)nc21	-	-	-	.	.	?
N#C/C(=C\c1ccc(O)c(O)c1)S(=O)(=O)c1ccccc1	-	-	-	-	-	3.98µM
COc1cccc(CNc2cccc3cccnc23)c1O	-	-	-	?	-	-
COc1ccc(N(CC(=O)N2CCCCC2)S(=O)(=O)c2c(C)nn(C)c2C)cc1	.	-	-[2.3 µM]	.	.	-
SMILES	USP2a inh	Tau fil binding	Hsp90 Hop PPI	Bst PK mod	GBA mod	15-hLO inh
CCOc1ccccc1N1CSC2=C(C#N)C(c3c(OC)ccc4ccccc34)CC(=O)N2C1 (stereo unspecified)	.	25µM	-[2.3 µM]	.	.	?
N#CC(C(=O)NCCc1ccccc1)c1nc2ccccc2nc1N1CCOCC1 (stereo unspecified)	-	2.51µM	-	-	-	-
CC1=C(C)C(=O)N(c2ccccn2)C1=O	-	-	-	-	-	-
COc1ccccc1N1CCN(c2ccc(-c3ccccc3)nn2)CC1	-	?	-	1.63	-	-
CN1CSC2=C(C#N)C(c3cccc(OCc4ccccc4)c3)CC(=O)N2C1 (stereo unspecified)	.	-	-[2.3 µM]	.	.	5µM
O=C(c1ccncc1)N1CCC2(CC1)CN(c1ccccc1)C2	-	-	-	.	.	-
O=C(CCN1CCOCC1)Nc1ccc2c(c1)CCC2	-	-	-	-	.	25µM
O=C1C(=O)N(Cc2ccc(Cl)c(Cl)c2)c2ccccc21	.	32µM	-	.	.	10µM
Cc1cc(C)nc(Nc2nc(=O)c3ccccc3s2)n1	-	-	-	.	.	7.94µM
CC1CCN(CCCNC(=O)Cc2c(C(=O)O)n(C)c3ccccc23)CC1	-	-	-	-	-	-
COc1cc2c(C(=O)N3CCN(C)CC3)c(C)oc2cc1Br	-	-	-	-	-	-
NCCCNCCCCNCCCN	-	?	-	.	.	-
